Measured values published in PubChem BioAssay AID651965 (National Center for Advancing Translational Sciences (NCATS), 2013).
In all, about 340,000 compounds went through this assay and about 6,400 (1.9%) were called active. Not shown: some 4% with an inconclusive outcome. This excerpt belongs to a sample that is enriched for actives. Values without a mark were called inactive. Calls follow the shape of the dose curve; as a rule, active = well fitted falling curve with a large enough effect; inconclusive = small, poorly fitted or top-dose-only effect; inactive = no such curve, though single readings can be large or run the other way.

molecular target: ATP-dependent Clp protease proteolytic subunit (Bacillus subtilis (strain 168)) (UniProt P80244); assay: qHTS Assay for Activators of ClpP; also: the source files actives as falling curves though it sought activators and does not explain the sign; nearly all actives have a fitted effect of over 65% in size; conditions: purified B. subtilis ClpP, FRET peptide cleavage, 20 min; series mostly up to 57.5 µM; activity change, negative = active: at the top concentration
Procedure, shortened: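 Purified B. subtilis ClpP, 10 microg/mL final in Tris/HCl pH8 with KCl, BSA, glycerol and Tween-20, cleaved an Abz/nitrotyrosine-quenched decapeptide. Fluorescence (ex 320, em 430) was read at 0 and 20 min at room temperature. Delta was normalized to 5.8 microM ADEP and DMSO/no-enzyme controls.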
Potency is read from the fitted curve at half-maximal effect.

Sequence of ATP-dependent Clp protease proteolytic subunit (Bacillus subtilis (strain 168)) (P80244 whole entry, looked up): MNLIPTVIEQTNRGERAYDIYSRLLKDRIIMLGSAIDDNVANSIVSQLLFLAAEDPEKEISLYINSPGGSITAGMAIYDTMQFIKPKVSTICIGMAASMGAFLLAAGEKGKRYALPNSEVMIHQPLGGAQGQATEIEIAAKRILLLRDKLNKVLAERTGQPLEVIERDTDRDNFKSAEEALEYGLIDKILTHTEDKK

SMILES	activity change, negative = active	Potency
COc1ccccc1CC(=O)Nc1ccc([N+](=O)[O-])cc1OC	–	7.08 µM (active)
Cc1cccc(CSc2nc3ccncc3n2Cc2ccc(C(=O)O)cc2)c1	-15.8%	–
CC1CCCN(C(=O)c2cc(-c3ccco3)nc3ccccc23)C1 (centres undefined)	3.78%	–
COCCNC(=O)CSc1nc(N)c(NC(=O)c2ccco2)c(=O)[nH]1	1.56%	–
COc1cccc(-c2nc3nc(C)cc(C)n3c2NC2CCCCC2)c1	-3.3%	–
Cc1nc(N2CCOCC2)nc2c1CCCC2	–	28.2 µM (active)
Cc1cccnc1C(NC(=O)C1CCN(Cc2ccc(Cl)c(Cl)c2)CC1)c1ccc(Cl)cc1 (centres undefined)	0.951%	–
C=CCOc1ccccc1CNn1c(C)n[nH]c1=S	-5.37%	–
O=C(CCCn1c(=O)[nH]c2cc(Cl)ccc2c1=O)NCCN1CCN(c2ccccc2)CC1	-0.7%	–
Cc1cc(NCc2ccco2)n2c(nc3ccccc32)c1C#N	–	28.2 µM (active)
COCC(C)NC(=O)c1ccc(-n2nc(C(F)(F)F)cc2-c2cccs2)cc1 (centres undefined)	-3.54%	–
Cc1ccnc(NC(=O)c2ccoc2C)c1	0.724%	–
CC1(C(=O)Nc2cccc3c2CCCC3)CCN1C(=O)CCc1ccc(Cl)cc1Cl (centres undefined)	2.56%	–
CC(C)c1nc(N2CCOCC2)c(C#N)c2c1COC(C)(C)C2	–	15.8 µM (active)
CCCN(CCC)CCNC(=O)c1ccc2c(c1)NC(=O)C(CS(=O)(=O)Cc1cccc(Br)c1)N2 (centres undefined)	–	2.82 µM (active)
CCCNC(=O)c1cc(C2CCCN(C(=O)c3ccc4c(c3)CCO4)C2)on1 (centres undefined)	1.78%	–
CCC(C)(C)C1CCC(=NNC(=O)c2ccc(Br)o2)CC1 (centres undefined)	–	25.1 µM (active)
COc1ccc(CCNC(=O)CSc2nc(C)nc3c2oc2ccccc23)cc1OC	1.33%	–
CSc1ccccc1-c1nnc(NC(=O)c2ccc3c(c2)OCCO3)o1	4.31%	–
COc1cc(/C=C/C(=O)O)cc(S(=O)(=O)Nc2ccccc2SC)c1OC	-0.984%	–
CCN(CC(=O)Nc1ccccc1OC)C(=O)Cn1cnc2ccccc2c1=O	0.736%	–
CCOC(=O)N1CCN(C(=O)c2ccc3nc4cc(Cl)ccc4c(=O)n3c2)CC1	–	3.55 µM (active)
O=S(=O)(c1ccc(F)cc1)n1ccc(-c2cnc(-c3ccccc3)s2)n1	–	20 µM (active)
Cc1ccc(NC(=O)Cn2sc3ccccc3c2=O)cc1	-1.89%	–
CC1=CC(C)(C)Nc2ccc(OC(=O)CN3C(=O)C4CCCCC4C3=O)cc21 (centres undefined)	-0.0791%	–

SMILES	activity change, negative = active	Potency
Cn1c(CNC(=O)C(C)(C)C)nc2ccccc21	0.269%	–
Cc1nn(CC(=O)NCCc2ccccc2)c(=O)c2cc3occc3n12	-3.03%	–
NC(=O)c1ccc(Nc2ccc3nonc3c2[N+](=O)[O-])cc1	0.816%	–
COc1cc2c(=O)n(C)c3ccccc3c2cc1OC	-13.6%	–
Cc1cccc(N2CCN(C(=O)c3cnn4c(C(F)F)cc(-c5ccccc5)nc34)CC2)c1C	-7.22%	–
CCOc1cc(C2C(C(=O)OC)=CN(C3CCCC3)C=C2C(=O)OC)cc(Br)c1O	–	31.6 µM (active)
COc1ccc2oc(=O)c(C(=O)NCc3ccccn3)cc2c1	–	10 µM (active)
CC(C)CCN(C(=O)Nc1ccc(Cl)c(Cl)c1)C(C)c1cccs1 (centres undefined)	-0.0691%	–
CC(C)(C)c1ccc(C(=O)C[n+]2cccc3cc(Cl)ccc32)cc1	-13.7%	–
CN(N=O)c1ccc(C=C2c3ccccc3-c3ccccc32)cc1	-1.46%	–
CN(C)Cc1ccc(F)cc1Sc1cc(Cl)ccc1Cl	–	12.6 µM (active)
O=C(Nc1cccc2ccccc12)c1[nH]c(-c2ccccc2)c2c1C(=O)N(C1CC1)C2=O	1.62%	–
CC(CCCc1ccccc1)NC(=O)c1nn(-c2ccc(Cl)cc2)nc1CO (centres undefined)	–	31.6 µM (active)
O=[N+]([O-])c1cc(S(=O)(=O)N2CCCC2)ccc1NN=C1CCCC1	1.19%	–
COc1cccc(-n2cc(C(=O)NCc3cccc(Cl)c3)c3ccccc3c2=O)c1	–	25.1 µM (active)
O=C(Cn1c(=O)nc(-c2ccccc2)c2cc(Cl)ccc21)NCc1ccc(Cl)cc1	4.43%	–
CC(C)C1C(=O)N(Cc2cn(CCC3OCCO3)nn2)CCS(=O)(=O)N1Cc1ccc(-c2ccccc2C(F)(F)F)cc1 (centres undefined)	1.59%	–
COCCNC(=O)c1cc2c(Br)ccc(Br)c2nc1N	-6.95%	–
COc1cccc(C(=O)OCc2cc(=O)oc3c(C)c(C)ccc23)c1OC	2.05%	–
Cc1ccc(N2CC(C(=O)Nc3ccc(N(C)C)cc3)CC2=O)cc1Cl (centres undefined)	1.18%	–
COc1ccc2c(CN3CCN(S(=O)(=O)c4cccs4)CC3)cc(=O)oc2c1	-14.2%	–
COC(=O)C[C@@H]1C=C[C@@H](NC(=O)c2ccc3c(c2)OCO3)[C@@H](CO)O1	-12%	–
Nc1nc2c(ncn2[C@@H]2O[C@H](CNS(=O)(=O)N3CCc4ccccc4C3)[C@@H](O)[C@H]2O)c(=O)[nH]1	-0.922%	–
CCOC(=O)CN1CCC(c2ccccc2)CC1	-2.84%	–
COc1cccc(OC)c1C(=O)Nc1ccc2c(c1)n(C)c(=O)n2C	2.54%	–

SMILES	activity change, negative = active	Potency
CN(C(=O)CN1CCN(c2cc(-c3ccc(OCc4ccccc4)cc3)ncn2)CC1)c1ccccc1	-2.81%	–
COc1ccc2c(c1)c1ncn(Cc3ccccn3)c(=O)c1n2C	4.35%	–
CC(C)(C)c1ccc(C(=O)C[N+]2(C)CCCc3ccccc32)cc1 (centres undefined)	0.0913%	–
NC(=O)C1CCN(C(=O)COc2ccc3c4c(c(=O)oc3c2)CCC4)CC1	4.67%	–
Cc1ccc(NC(=S)NC(=O)/C=C/c2ccc(Cl)cc2)cc1	-2.53%	–
CCOC1=C2[C@@H](CN(S(=O)(=O)c3ccc(C)cc3)[C@H]2c2ccccc2F)[C@H]2C(=O)N(Cc3ccccc3)C(=O)[C@H]2C1	-5.97%	–
O=C(NCc1ccccc1)c1ccc2c(c1)nc1n2CCCCC1	-5.59%	–
Cc1nc(N=C(N)N)nc2c(C)cccc12	0.0945%	–
Cc1cc(Br)cn2c(Cc3ccccc3C(F)(F)F)c(-c3ccc(Cl)cc3)nc12	-2.87%	–
COCCCNc1ccn2nc(-c3ccc(CC(C)C)cc3)cc2n1	4.13%	–
COc1cccc(NC(=O)C2(C)CCN2C(=O)CCC2CCCC2)c1 (centres undefined)	-0.927%	–
COc1ccc(Cl)cc1-n1c(CCC(=O)O)ccc1-c1ccc(C)cc1	0.0453%	–
COC(=O)c1cnn2c(C(F)(F)F)cc(-c3ccco3)nc12	–	28.2 µM (active)
NS(=O)(=O)c1ccc(NC(=O)COC(=O)c2c3c(nc4ccccc24)/C(=C\c2ccc4c(c2)OCO4)CCC3)cc1	-0.175%	–
Cc1ccc2c(c1)c1ncnc(N3CCc4ccccc4C3)c1n2C	–	31.6 µM (active)
CCc1nc2ccc(C(=O)N3CCN(c4cc(Cl)ccc4C)CC3)cc2nc1CC	-26.7%	–
COc1ccc(Cn2c(=O)[nH]c3cc(C(=O)N4CCN(C(=O)c5ccco5)CC4)ccc3c2=O)cc1	-8.08%	–
COc1ccc(OC)c(C(=O)c2ccc(Cl)cc2)c1	-4.97%	–
O=C(Nc1ccc2c(c1)OCCO2)C1CCCC1	2.15%	–
c1cc(-c2ccc3[nH]ccc3c2)n2ccnc2c1	4.02%	–
CCOC(=O)[C@]12CCC=C1N(Cc1ccco1)C(=O)[C@H](CC(=O)NCc1cccc(C(F)(F)F)c1)C2	-6.96%	–
CCn1nc(C(=O)NNS(=O)(=O)c2cc(/C=C/C(=O)O)cc(OC)c2OC)c2ccccc2c1=O	–	5.62 µM (active)
CC1(C(=O)NS(=O)(=O)c2ccccc2)CCN1C(=O)c1ccccc1 (centres undefined)	-1.98%	–
Cc1nc2c(c(C)nn2-c2ccccc2)c(C)c1C	-0.788%	–
CCN1C(=O)N[C@@H](c2ccccc2)C(C(=O)OC)=C1C	-0.536%	–

SMILES	activity change, negative = active	Potency
CCOC(=O)c1cc(=O)c2ccc(OCc3ccccc3)cc2o1	-0.5%	–
CCCCn1c(N)c(N(CCC(C)C)C(=O)c2ccc([N+](=O)[O-])o2)c(=O)[nH]c1=O	–	3.16 µM (active)
CCOc1cc(-c2cc(-c3ccc(OC)cc3)nc(N)c2C#N)ccc1O	43.2%	–
COc1cccc(-c2cc(NC(C)=O)c3ncc(-c4cccc(C(C)=O)c4)n3c2)c1	-4.01%	–
COc1ccc(C(c2nnnn2C2CCCC2)N2CCN(C/C=C/c3ccccc3)CC2)cc1 (centres undefined)	-3.35%	–
Nc1nc(CSc2nnnn2-c2ccccc2)nc(Nc2ccccc2)n1	-2.32%	–
CCN1CCCC1Cn1cnc2c([nH]c3cc(OC)ccc32)c1=O (centres undefined)	-28.6%	–
CCCC(=O)Nc1cc(OCC)c(NC(=O)NC2CCCCC2)cc1OCC	0.317%	–
O=C(NCc1ccccc1)C(c1ccc(F)cc1)N1CCN(C(=O)C2CCCO2)CC1 (centres undefined)	-1.43%	–
O=C(c1ccc(N2CCCC2=O)cc1)N1CCN(c2ccc(C(F)(F)F)cc2[N+](=O)[O-])CC1	0.9%	–
O=C(Nc1cccc(OCC(=O)N2CCOCC2)c1)C1CCCCC1	-2.02%	–
O=C(CNC(=O)c1ccco1)OCC(=O)c1ccccc1	–	25.1 µM (active)
CC(=O)Nc1cccc(-c2cc3nc(NCc4cccnc4)n(C)c(=O)c3s2)c1	-19.5%	–
O=C(NCc1ccco1)c1cnn2c(C(F)(F)F)cc(-c3ccco3)nc12	-13.7%	–
CCOc1ccc(CNC(=O)C2CCC(=O)N2C2CCCC2)cc1OC (centres undefined)	0.407%	–
Cc1cccc(C)c1NC(=O)C(c1ccc(C(F)(F)F)cc1)n1c(=O)c(-c2ccco2)nc2ccccc21 (centres undefined)	4.32%	–
Cc1ccc(OCC(=O)Nc2ccc(Cl)c(-c3nc4ccccc4[nH]3)c2)cc1C	4.68%	–
COc1ccccc1-c1nnc(-c2ccc(F)cc2)o1	-0.414%	–
OC[C@@H]1CN(Cc2cccs2)C[C@H](n2cnc3c(NC4CCCC4)ncnc32)O1	-2.11%	–
Cc1ccc(S(=O)(=O)N[C@H]2CCC[C@@H]2O)cc1	0.149%	–
COc1cc(C(O)c2nc(-c3cccc(C(=O)O)c3)cs2)ccc1F (centres undefined)	3.5%	–
Cc1nccn1-c1ccc(NC(=O)[C@H]2O[C@@H](n3cnc4c(N)ncnc43)[C@H](O)[C@@H]2O)cc1	1.51%	–
Cn1c(=O)c2cc(NC(=O)NCCc3cccs3)ccc2n1Cc1cccc(C(F)(F)F)c1	4.93%	–
O=C(Nc1ccn(Cc2ccccc2)n1)c1n[nH]c([N+](=O)[O-])c1Cl	–	22.4 µM (active)
